Screening results as filed in PubChem BioAssay.
Rows were chosen to be rich in hits. Some 4.5% of all compounds tested hit in one or more screens of this group.
tim23-1 inh = inhibits growth of tim23-1 mutant yeast; S. cerevisiae tim23-1 growth, BacTiter-Glo luminescence, 24 h; inhibition, % at 20 µM; 330,000 compounds, 1.3% hits; AID 463212;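 active means growth inhibition of the mutant yeast at or above 50%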;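 further: temperature-sensitive mutant grown at 25 °C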
SKKanGAS inh = inhibitors of SKKanGAS S. pyogenes growth in kanamycin (SK-promoter or general growth effect) | BacTiter-Glo, 6 h | inhibition, % at 7.5 µM | 300,000 compounds, 1.3% hits | AID 1662;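 active means mean replicate score, as percent of positive control median, at least 50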;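 further: strain carries kanamycin resistance gene driven by streptokinase promoter and grows in 40 µg/ml kanamycin; loss of luminescence reflects streptokinase promoter inhibition or plain growth inhibition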
PfHsp90 yeast 2 = reduces growth (ATP signal) of yeast expressing P. falciparum Hsp90. 310,000 compounds, 0.32% hits. S. cerevisiae expressing PfHsp90, BacTiter-Glo ATP, 48 h; yeast lacking PDR1 and PDR3 efflux regulators. inhibition, % at 9.4 µM;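 active means every replicate shows inhibition above about 80%, whatever the replicate mean, limit read from the data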
NALP3 yeast inh = inhibitors of NALP3 inflammasome in yeast; AID 2825; 330,000 compounds, 0.39% hits; inhibition, % at 10 µM; Yeast reconstituted NLRP3/ASC/caspase-1, beta-gal luminescence, 24 h;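 active means inhibition of 50% or more; inactive means inhibition below 50%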
tim10-1 inh = growth inhibitors of tim10-1 mutant yeast; S. cerevisiae tim10-1 ts strain growth, BacTiter-Glo, 24 h; inhibition, % at 20 µM; 330,000 compounds, 2.2% hits;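 active means inhibition of at least 40%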;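 further: mutant grown at 25 °C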
TIM10 inh = inhibits growth of TIM10 yeast strain; inhibition, % at 10 µM; 330,000 compounds, 1.4% hits; S. cerevisiae TIM10 strain growth, BacTiter-Glo luminescence, 24 h; AID 463195;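 active means inhibition of 40% or more at the single tested concentration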;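 further: wild-type TIM10 isogenic control strain grown at permissive 25 °C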
tim10-1 conf = tim10-1 yeast growth inhibition, confirmed; S. cerevisiae tim10-1 ts strain growth, BacTiter-Glo, 24 h; 7,400 compounds, 56% hits; inhibition, % at 20 µM; shares compounds with tim10-1 inh;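 active means inhibition of yeast growth at or above a set limit in either of two repeat tests at 20 µM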;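 further: tim10-1 mutant grown at permissive 25 °C to find synthetic lethal compounds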
Each line names hits and unclear results; the compound was inactive in the other large screens (follow-up assays come after a bar, where shown); ! = repeats disagree.

CC(C)Oc1ccc(CSc2nnc3n(C)c(=O)c4c5c(sc4n23)CCCC5)cc1	none
Cn1c(CSc2nnc(SCc3ccccc3)s2)nc2ccccc21	tim10-1 inh 56.2 | tim10-1 conf 42.4
CC(=O)c1cccc(NC(=S)NCCC2=CCCCC2)c1	none | tim10-1 conf inactive
Cc1cccc(N2CCN(CC(=O)Nc3ccc(S(=O)(=O)N4CCOCC4)cc3)CC2)c1C	tim10-1 inh 41 | tim10-1 conf inactive
O=C(CSc1c(F)c(F)cc(F)c1F)Nc1ccc(C2SCCS2)cc1	none
Cc1cc(C)n(-c2nc3ccccc3c(=O)n2OCc2ccc(F)cc2)n1	none
CC(=O)Nc1cc(C(F)(F)F)ccc1OCCOc1ccccc1	tim10-1 inh 47 | tim10-1 conf inactive
COc1ccc(CC(=O)O/N=C(\N)Cc2ccc([N+](=O)[O-])cc2)cc1	tim10-1 inh 43 | tim10-1 conf 63
COc1ccc(Sc2cnn(-c3ccccc3)c(=O)c2Cl)cc1	tim10-1 inh 48 | tim10-1 conf 45
CCc1nc(SCc2nc3ccccc3[nH]2)c2oc3ccccc3c2n1	tim10-1 inh 40 | tim10-1 conf inactive
CC(C)c1ccc(S(=O)(=O)Nc2ccc(SC(F)F)cc2)cc1	tim10-1 inh 49.7 | tim10-1 conf 28.0
CCOC(=O)N1CCN(C(=O)c2cccc(N3C(=O)NC4CC3(C)Oc3ccc(Cl)cc34)c2)CC1 (centres undefined)	tim10-1 inh 44.6 | tim10-1 conf inactive
CCOc1ccc(CCNC(=O)COC(=O)CCc2cc(OC)c(OC)c(OC)c2)cc1OCC	none
Cc1ccc(SCCC(=O)OC(C)C(=O)Nc2ccccc2)cc1 (centres undefined)	none (no result: PfHsp90 yeast 2)
COc1ccc(/C=C(\C#N)C(=O)NCc2ccccc2)cc1O	none
Cc1oc2c(c1C(=O)O)C(=O)c1ccccc1C2=O	none
C=C[C@@H]1c2cc(C)ccc2N(S(=O)(=O)c2ccc(C)cc2)[C@H](c2ccc(OC(C)=O)cc2)C1(C#N)C#N	none (no result: SKKanGAS inh)
COc1cccc(CNC(=O)CSCC(=O)Nc2ccc(C)cc2)c1	none
Cc1cc(C(=O)NC2CCCN(Cc3ccc(Cl)cc3)C2)n(C)n1 (centres undefined)	none
O=[N+]([O-])/C(C(Cl)=C(Cl)Cl)=C(/Sc1ccccc1)N1CCCCC1	tim10-1 inh 41 | tim10-1 conf 45
COc1ccc(/C=C/C(=O)c2ccccc2)c(OC)c1	tim10-1 inh 44 | tim10-1 conf inactive
Clc1cccc(Cl)c1CON/C=N/c1ncnc2sccc12	none
O=C(NC1CCCC(C(F)(F)F)C1)c1ccc([N+](=O)[O-])o1 (centres undefined)	none (no result: SKKanGAS inh)
COc1ccc(NC(=O)C2=CC(c3cccs3)=NS(=O)(=O)N2C)cc1	none
CSc1ccccc1NC(=O)CN(C)Cc1c(O)ccc2ccccc12	none
NNc1nc2c(F)cc(F)cc2s1	tim10-1 inh 41 | tim10-1 conf inactive
COc1ccc(Br)c(C(=O)NNC(=O)c2ccc(NS(=O)(=O)c3cccs3)cc2)c1	none
Cc1ccccc1NS(=O)(=O)c1cc(C(=O)N2CCc3ccccc3C2)ccc1C	tim10-1 inh 42 (no result: PfHsp90 yeast 2) | tim10-1 conf 33
O=[N+]([O-])c1ccccc1CNc1ccc(F)c(Cl)c1	none
CCSC1(SCC)N=C(N)C2(C#N)C(c3ccc(OC)c(OC)c3OC)C12C#N (centres undefined)	tim10-1 inh 61 | tim10-1 conf 62
Cc1ccc(C2/C(=C(\O)c3c(C)nc4ccccn34)C(=O)C(=O)N2CCN(C)C)o1 (centres undefined)	none
CCOC(=O)CNC(=O)c1cc(-c2ccccn2)nc2c(C)c(Cl)ccc12	tim10-1 inh 41 (no result: PfHsp90 yeast 2) | tim10-1 conf inactive
CSc1ccc(S(=O)(=O)NCc2ccccc2C)cc1	tim10-1 inh 47 | tim10-1 conf inactive
CC(C)Cn1c2c(c(O)c(C(=O)Nc3ccc(F)cc3)c1=O)CCCC2	none
CCC(=O)NC(Nc1sc2c(c1C(=O)OC)CCC2)C(Cl)(Cl)Cl (centres undefined)	none
CC(C)(C)c1ccc(/C=C(\C#N)C(=O)NCCN2CCOCC2)cc1	tim10-1 inh 40 (no result: PfHsp90 yeast 2) | tim10-1 conf 33
COc1cc(NC(=O)CC(C)S(=O)(=O)c2cc3c(cc2C)NC(=O)CO3)cc(OC)c1OC (centres undefined)	none
Cc1cc(C)n2nc(SCc3c(F)cccc3Cl)nc2n1	tim10-1 inh 48.3 | tim10-1 conf 32.8
Fc1ccccc1CNc1cc(Cl)cc(Cl)c1	SKKanGAS inh 73, tim10-1 inh 59 | tim10-1 conf 65
O=C(Nc1cccnc1)OC1CCCCC1	tim10-1 inh 43 (no result: PfHsp90 yeast 2) | tim10-1 conf inactive
CN1C(=O)C(CC(=O)O)S/C1=N\N=C\c1ccc(O)cc1O (centres undefined)	none
CCCCN1/C(=C/c2ccc3ccccc3[n+]2CC)Sc2ccccc21	tim10-1 inh 60.0 | tim10-1 conf 57.2
O=C(COC(=O)c1ccc(S(=O)(=O)N2CCCC2)cc1)Nc1cccc(Cl)c1	none (no result: SKKanGAS inh)
O=C(C(=S)N1CCOCC1)c1c[nH]c2ccccc12	none (no result: PfHsp90 yeast 2)
COc1ccc(S(=O)(=O)Nc2ccccc2C)cc1C(=O)N1CCOCC1	none
CC(=O)C1=C(O)C(=O)N(c2ccccn2)C1c1cccc(F)c1 (centres undefined)	none
COc1ccc(N2CCN(C(=O)c3cc(-c4ccc(F)cc4)[nH]c3C)CC2)cc1	tim10-1 inh 42 | tim10-1 conf 40
COC(=O)C1=C(C)N(c2cccc(Cl)c2)C(=O)C1	tim10-1 inh 52 | tim10-1 conf 34
NC(=O)C1CCN(CC(=O)Nc2cc(S(=O)(=O)N3CCOCC3)ccc2N2CCCC2)CC1	none (no result: SKKanGAS inh)
O=Cc1ccc(Oc2ncccn2)cc1	none (no result: PfHsp90 yeast 2)
Cc1[nH]c2c(ccc3ccccc32)c1C1C(CCN)C1(C)C (centres undefined)	tim10-1 inh 44.5 (no result: PfHsp90 yeast 2) | tim10-1 conf 32.5
CCOC(=O)c1cnc2ccc(C)cc2c1Nc1ccc(N2CCOCC2)cc1	tim10-1 inh 41 | tim10-1 conf inactive
O=S(=O)(CCN1CCN(C(c2ccccc2)c2ccccc2)CC1)C(F)(F)F	tim10-1 inh 40.6 | tim10-1 conf 32.5
O=C1CC(Sc2nnc(-c3ccccc3)o2)C(=O)N1c1ccccc1 (centres undefined)	tim10-1 inh 51 | tim10-1 conf 51
